Source: PubChem BioAssay AID1159580 (chemical genetic matrix, 2015)
Several values for one entry are separate records, joined by “and”; a condition that tells them apart may be missing. Identical values can stand only once. Out of some 5,500 compounds screened, about 2,000 (36%) were called active. Roughly 18% stayed inconclusive and do not appear here. No stated cut-off is given here; in the data, active means normalized growth mostly below about 0.91 (no sharp cut-off); inconclusive means no clear call, values can overlap the other calls; inactive means mostly above about 0.92. The list shows a part of the results.

Assay: chemical genetic growth profiling, strain panel (AID 1159580);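 further: tested at 20 µM; growth read once vehicle control cultures reached saturation at 30 °C; 1 = growth at the plate median or of vehicle wells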
Settings: S. cerevisiae deletion strains, growth OD

Measured: normalized growth

Nc1nc2ncc(=O)[nH]c2c(=O)[nH]1
inactive: locus YAL013W, strain DEP1, stronger effect = lower value 1 | locus YAL021C, strain ccr4, stronger effect = lower value 0.978 | locus YAL026C, strain drs2, stronger effect = lower value 0.999 | locus YAL030W, strain snc1, stronger effect = lower value 0.98 | locus YBL061C, strain skt5, stronger effect = lower value 0.973 | locus YBR009C, strain hhf1, stronger effect = lower value 0.995 | locus YBR021W, strain FUR4, stronger effect = lower value 0.99 | locus YBR023C, strain chs3, stronger effect = lower value 0.979 | locus YBR171W, strain sec66, stronger effect = lower value 0.983 | locus YBR229C, strain ROT2, stronger effect = lower value 1 | locus YBR231C, strain swc5, stronger effect = lower value 0.989 | locus YBR279W, strain paf1, stronger effect = lower value 0.984 | locus YCL011C, strain gbp2, stronger effect = lower value 0.989 | locus YCL016C, strain dcc1, stronger effect = lower value 0.976 | locus YCL029C, strain bik1, stronger effect = lower value 0.989 | locus YCL061C, strain MRC1, stronger effect = lower value 0.977 | locus YCL069W, strain vba3, stronger effect = lower value 0.989 | locus YCR088W, strain abp1, stronger effect = lower value 0.972 | locus YDL005C, strain med2, stronger effect = lower value 0.965 | locus YDL035C, strain GPR1, stronger effect = lower value 1.01 | locus YDL040C, strain nat1, stronger effect = lower value 0.986 | locus YDL074C, strain BRE1, stronger effect = lower value 1.06 | locus YDL101C, strain DUN1, stronger effect = lower value 1 | locus YDL134C, strain PPH21, stronger effect = lower value 1 | locus YDL185W, strain tfp1, stronger effect = lower value 0.975 | locus YDL192W, strain arf1, stronger effect = lower value 0.989 | locus YDR001C, strain nth1, stronger effect = lower value 0.972 | locus YDR069C, strain doa4, stronger effect = lower value 1.01 | locus YDR101C, strain arx1, stronger effect = lower value 0.998 | locus YDR137W, strain rgp1, stronger effect = lower value 0.971 | locus YDR150W, strain NUM1, stronger effect = lower value 0.997 | locus YDR159W, strain sac3, stronger effect = lower value 0.973 | locus YDR162C, strain NBP2, stronger effect = lower value 1.01 | locus YDR195W, strain ref2 0.949 | locus YDR297W, strain sur2, stronger effect = lower value 0.982 | locus YDR318W, strain mcm21, stronger effect = lower value 0.993 | locus YDR334W, strain swr1, stronger effect = lower value 0.98 | locus YDR335W, strain msn5, stronger effect = lower value 0.978 | locus YDR388W, stronger effect = lower value 0.985 | locus YDR392W, strain spt3, stronger effect = lower value 0.927 | locus YDR502C, strain sam2, stronger effect = lower value 0.996 | locus YEL003W, strain gim4, stronger effect = lower value 0.981 | locus YEL037C, strain rad23, stronger effect = lower value 0.995 | locus YEL061C, strain CIN8 (second series), stronger effect = lower value 0.976 | locus YEL061C, strain CIN8, stronger effect = lower value 1 | locus YER015W, strain faa2, stronger effect = lower value 1 | locus YER016W, strain bim1, stronger effect = lower value 0.984 | locus YER110C, stronger effect = lower value 0.976 | locus YER111C, strain swi4, stronger effect = lower value 0.957 | locus YER155C, strain BEM2 (second series), stronger effect = lower value 0.985 | locus YER155C, strain BEM2, stronger effect = lower value 0.993 | locus YER167W, strain BCK2, stronger effect = lower value 0.994 | locus YFR010W, strain ubp6, stronger effect = lower value 0.977 | locus YGL078C, strain dbp3, stronger effect = lower value 0.976 | locus YGL086W, strain mad1, stronger effect = lower value 0.989 | locus YGL167C, strain pmr1, stronger effect = lower value 0.968 | locus YGL173C, strain kem1, stronger effect = lower value 0.981 | locus YGL227W, strain vid30, stronger effect = lower value 0.988 | locus YGL240W, strain doc1, stronger effect = lower value 1 | locus YGL248W, strain PDE1, stronger effect = lower value 1.01 | locus YGL253W, strain hxk2, stronger effect = lower value 0.976 | locus YGR078C, strain PAC10, stronger effect = lower value 1.03 | locus YGR135W, strain pre9, stronger effect = lower value 1.02 | locus YGR229C, strain SMI1, stronger effect = lower value 1.04 | locus YGR252W, strain gcn5, stronger effect = lower value 1.01 | locus YHR013C, strain ard1, stronger effect = lower value 0.946 | locus YHR027C, strain rpn1, stronger effect = lower value 0.98 | locus YHR030C, strain SLT2, stronger effect = lower value 1 and 0.966 | locus YHR079C, strain IRE1 (second series), stronger effect = lower value 0.997 | locus YHR079C, strain IRE1, stronger effect = lower value 0.967 | locus YHR094C, strain hxt1, stronger effect = lower value 0.965 | locus YHR129C, strain ARP1, stronger effect = lower value 1 | locus YHR142W, strain chs7, stronger effect = lower value 0.941 | locus YHR200W, strain rpn10, stronger effect = lower value 0.988 | locus YIL066C, strain RNR3, stronger effect = lower value 1.01 | locus YIL073C, strain SPO22, stronger effect = lower value 0.921 | locus YIL125W, strain kgd1, stronger effect = lower value 0.981 | locus YIR030C, strain dcg1, stronger effect = lower value 0.994 | locus YJL092W, strain hpr5, stronger effect = lower value 0.976 | locus YJL095W, strain BCK1 (second series), stronger effect = lower value 0.98 | locus YJL095W, strain BCK1, stronger effect = lower value 1.06 and 0.983 | locus YJL115W, strain asf1, stronger effect = lower value 0.977 | locus YJL129C, strain trk1, stronger effect = lower value 0.953 | locus YJL134W, strain LCB3, stronger effect = lower value 0.997 | locus YJL154C, strain vps35, stronger effect = lower value 0.971 | locus YJL164C, strain tpk1, stronger effect = lower value 0.979 | locus YJL166W, strain qcr8, stronger effect = lower value 0.982 | locus YJL168C, strain set2, stronger effect = lower value 0.988 | locus YJL187C, strain SWE1 (second series), stronger effect = lower value 0.999 | locus YJL187C, strain SWE1, stronger effect = lower value 0.976 | locus YJR043C, strain POL32, stronger effect = lower value 1.01 | locus YJR066W, strain TOR1, stronger effect = lower value 0.945
